# High-throughput results deposited in PubChem by The Scripps Research Institute Molecular Screening Center.
# Sampled rows, rich in hits. Any-hit rate of the full collection: about 3.5%.
# MITF primary: MITF inhibitors, primary screen, biochemical, AlphaScreen, human; AlphaScreen MITF homodimerization, bead proximity signal; inhibition, % at 2.6 µM; AID 1259374, 2018; Microphthalmia-associated transcription factor (Homo sapiens), O75030; hit rate 0.91% among 650,000; in the data active = inhibition above about 50%
# Target sequence (O75030 whole entry, looked up): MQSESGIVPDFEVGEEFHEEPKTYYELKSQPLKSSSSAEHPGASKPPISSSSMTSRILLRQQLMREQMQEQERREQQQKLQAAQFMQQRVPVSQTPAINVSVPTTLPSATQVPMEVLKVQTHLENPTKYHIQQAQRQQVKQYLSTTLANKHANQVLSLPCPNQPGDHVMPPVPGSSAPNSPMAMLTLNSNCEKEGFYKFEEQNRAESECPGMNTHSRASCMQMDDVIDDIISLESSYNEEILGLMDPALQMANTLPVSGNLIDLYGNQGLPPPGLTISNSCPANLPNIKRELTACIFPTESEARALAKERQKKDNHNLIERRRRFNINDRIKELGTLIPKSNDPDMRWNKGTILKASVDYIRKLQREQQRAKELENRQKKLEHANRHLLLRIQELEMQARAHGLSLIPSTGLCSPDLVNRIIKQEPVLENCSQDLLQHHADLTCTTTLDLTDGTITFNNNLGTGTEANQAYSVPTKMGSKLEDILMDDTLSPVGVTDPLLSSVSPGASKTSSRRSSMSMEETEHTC
# FBW7 act: FBW7 E3 ligase activators, primary screen, biochemical, AlphaScreen, human. hit rate 0.13% among 650,000. AID 1259310, 2017. F-box/WD repeat-containing protein 7 (Homo sapiens), Q969H0. AlphaScreen FBW7–phospho-cyclin E peptide binding, activator screen. normalized activity (activation), % at 26.1 µM; in the data active = normalized activity above about 1.9%;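 also: purified mutant Fbw7 with reduced substrate affinity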
# TEAD-YAP inh: TEAD-YAP interaction inhibition, primary screen, TEAD-YAP interaction inhibitor project, luminescence, HEK-TIYL cells; hit rate 1.4% among 640,000; AID 1259422, 2018; TEAD-Gal4/YAP UAS-luciferase luminescence; inhibition, % at 9.12 µM; in the data active = inhibition above about 32%
# GPR151 activ: activators of human GPR151, primary screen, cell-based, PathHunter beta-arrestin, luminescence. G-protein coupled receptor 151 (Homo sapiens), Q8TDV0. PathHunter beta-arrestin GPR151 cells. AID 1508602, 2020. activation, % at 11.2 µM. hit rate 1% among 650,000; in the data active = activation above about 4.9%
# GPR151 confirm: GPR151 activators, triplicate retest, confirmation, cell-based, PathHunter beta-arrestin, luminescence | activation, % at 11.2 µM | GPR151 PathHunter beta-arrestin cells, 90 min; % of EA-reagent control over plate median | 6,700 tested, under 10 active | shares compounds with GPR151 activ;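 active = mean percent activation across replicates above the confirmation screen cutoff of 4.91%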
# GPR119 counter: GPR119 activators in beta-arrestin cells, counter-screen for GPR151 activator project, cell-based, PathHunter beta-arrestin, luminescence, triplicate; 90 min; 0 = compound-well median, 100 = enzyme-acceptor control; AID 1508611, 2020; hit rate 0.3% among 6,700; shares compounds with GPR151 activ; activation, % at 11.2 µM;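 active = mean percent activation in the counterscreen above 29.09%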;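 also: counterscreen on off-target GPR119 to flag nonselective hits from the GPR151 activator screen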
# Hits are given with their value; - = inactive; . = no result shown.
SMILES,MITF primary,FBW7 act,TEAD-YAP inh,GPR151 activ,GPR151 confirm,GPR119 counter
O=C1CCCC2=C1C(c1ccccc1F)n1c(nc3ccccc31)N2 (stereo not given),-,-,-,9.6,-,-
CCOC(=O)C1=C(C)N=c2s/c(=C/c3ccc(-c4cc(Cl)ccc4Cl)o3)c(=O)n2C1c1ccc(OC)cc1 (stereo not given),-,-,-,-,.,.
COC(=O)c1ccc(C2NC(=O)NC(O)(C(F)(F)F)C2C(=O)c2ccc(F)cc2)cc1 (stereo not given),-,-,-,6.2,-,-
c1ccc(-c2cc(N3CCCCC3)nc(-c3cccnc3)n2)nc1,-,-,-,-,.,.
CCOC(=O)C1(CC2CC2)CCN(S(=O)(=O)c2cc(C)sc2C)CC1,-,-,-,6.3,-,-
O=C(CN1C(=O)CCSc2ccccc21)NCc1ccccn1,-,-,-,-,.,.
O=C(Nc1cccc2ccccc12)N1CCN(c2ccc(F)cc2)CC1,-,-,-,10.8,-,-
CC(C)NC(=O)c1cnc(N2CCN(c3ccccn3)CC2)c2ccccc12,-,-,-,-,.,.
O=C(CCCCCn1c(=S)[nH]c2cc3c(cc2c1=O)OCO3)NCc1cccnc1,-,-,-,5.9,-,-
CCC(C(=O)Nc1ccc(S(=O)(=O)N2CCC(C)CC2)cc1)c1ccccc1 (stereo not given),-,-,-,5.0,-,-
COc1ccccc1NC(=O)COc1ccc(C(=O)O)cc1,-,-,-,7.9,-,-
O=C(Cc1ccc(F)cc1)NCC1(c2cccs2)CCOCC1,-,-,-,-,.,.
CCC(=O)Nc1cccc(NC(=S)NC(=O)c2ccccc2OC)c1,-,-,-,8.8,-,-
CCOC(=O)c1ccccc1NC(=O)C(C)Sc1ccccc1 (stereo not given),-,-,-,-,.,.
C=CCn1cc(/C=c2\sc3n(c2=O)C(c2ccc(OC)cc2)C(C(=O)OCC)=C(C)N=3)c2ccccc21 (stereo not given),-,-,-,5.0,-,-
CSC1=NC(c2cccc([N+](=O)[O-])c2)C(C(=O)OC(C)C)=C(C)N1 (stereo not given),-,-,-,5.1,-,-
COC(=O)C1=c2s/c(=C/c3ccccc3F)c(=O)n2C(N)=C(C#N)C1c1ccccc1F (stereo not given),-,-,-,-,.,.
CCOC(=O)C1=C(C)N=c2s/c(=C\c3ccc(Br)o3)c(=O)n2C1c1ccc(OC(C)C)cc1 (stereo not given),-,-,-,5.0,-,-
CC(C)NC(=O)C1CC(=O)N(c2ccc(Cl)cc2)C1 (stereo not given),-,-,-,5.8,-,-
CC(C)(C)C1CCc2c(sc(NC(=O)COc3ccc(C#N)cc3)c2C(N)=O)C1 (stereo not given),-,-,-,-,.,.
CC1=C(C(=O)O)N2C(=O)[C@@H](NC(=O)[C@H](N)c3ccccc3)[C@H]2SC1,-,-,-,-,.,.
Cc1nc(NC(C)c2ccccc2)cc(-c2ccccc2F)n1 (stereo not given),-,-,-,5.8,-,-
Cc1sc(NC(=O)c2ccc(S(=O)(=O)N(C)c3ccccc3)cc2)nc1-c1ccccc1,-,-,-,-,.,.
CCN(CC)CCOC(=O)c1c(C)nc2n(C)c3ccccc3n12,-,-,-,-,.,.
CCCCN1C(=O)c2cccc3c(N)ccc(c23)C1=O,-,-,-,-,.,.
SMILES,MITF primary,FBW7 act,TEAD-YAP inh,GPR151 activ,GPR151 confirm,GPR119 counter
CC1=C(C(=O)OCCc2ccccc2)C(c2ccccc2F)C2=C(CC(c3cccs3)CC2=O)N1 (stereo not given),-,-,-,-,.,.
O=C(CCC(=O)OCC(=O)c1ccc(Cl)c(Cl)c1)Nc1ccccc1,-,-,-,5.5,-,-
O=C1/C(=C/c2ccccc2)SC(=NCc2ccccc2)N1Cc1ccccc1,-,-,-,-,.,.
Cc1ccc(S(=O)(=O)Nc2ccccc2C(=O)NCc2ccco2)cc1[N+](=O)[O-],-,-,-,11,-,-
O=C(/C=C/c1ccc([N+](=O)[O-])cc1)Nc1ccccc1C(=O)Nc1cccc(C(=O)O)c1,-,-,-,4.9,-,-
Cc1ccc(N2C(=O)N(CC(=O)N(C)C3CCCCC3)C(=O)C2C)cc1 (stereo not given),-,-,-,-,.,.
COc1ccc(S(=O)(=O)N2CCCN(Cc3ccccc3)CC2)cc1,-,-,-,-,.,.
CC(O)c1nc2ccccc2n1CCOc1ccccc1F (stereo not given),-,-,-,5.1,-,-
COc1ccc(C2=NS(=O)(=O)N(C)C(C(=O)Nc3ccc(F)cc3F)=C2)cc1OC,-,-,-,-,.,.
CC1=C(C(=O)Nc2ccccc2F)C(c2cccnc2)C2=C(CCCC2=O)N1 (stereo not given),-,-,-,-,.,.
Cc1cccc(C(=O)Nc2nc(-c3ccccc3)c(-c3ccccc3)s2)c1,-,-,-,-,.,.
O=C(CN(Cc1ccccc1)S(=O)(=O)c1ccc(F)cc1)Nc1cccc([N+](=O)[O-])c1,-,-,-,-,.,.
Cc1nn(-c2ccc(Cl)cc2)c2sc(C(=O)Nc3ccc(C(N)=O)cc3)cc12,-,-,-,6.7,-,-
CN(C)C(=O)CCc1nc(-c2ccc(Cl)cc2)no1,-,-,-,7.2,-,-
CC(C)(C)C(=O)Nc1nnc(SCC(N)=O)s1,-,-,-,5.2,-,-
CCCCC(=O)Nc1c2c(nc3c1CCC3)CCCC2,-,-,-,-,.,.
O=C(Nc1ccc2c(c1)OCO2)C1CC12CCN(C(=O)c1ccc(-c3ccco3)cc1)CC2 (stereo not given),-,-,-,5.5,-,-
Cc1cccc(NC(=O)CSc2nc3n[nH]c(C)c3c(=N)n2-c2ccc(Br)cc2)c1,-,-,-,5.8,-,-
CC(=O)Oc1cccc(/C=C(\C#N)C(=O)Nc2ccc([N+](=O)[O-])cc2C)c1,-,-,-,6.3,-,-
CC(=O)c1ccc(-c2cc(F)cc3c2OC(CNC(=O)C2CCOCC2)C3)s1 (stereo not given),-,-,-,-,.,.
C=CCOc1ccc(C2C(C(=O)OCC)=C(C)N=c3s/c(=C/c4cccc(O)c4)c(=O)n32)cc1OCC (stereo not given),-,-,-,-,.,.
COc1ccc(-n2nc3c(c2NC(=O)c2ccc(C)cc2)CS(=O)(=O)C3)cc1,-,-,-,5.4,-,-
CC(C)(O)C#Cc1ccc(C(=O)NC(Cc2c[nH]c3ccccc23)C(=O)O)cc1 (stereo not given),-,-,-,12,-,-
OC1CCN(Cc2ccccc2C(F)(F)F)CC1,-,-,-,-,.,.
CC(C)N1CCN(Cc2ccc(OCCO)cc2)CC1CCO (stereo not given),-,-,-,5.2,-,-
CC(C)Oc1ccc(Cc2n[nH]c(=S)n2-c2ccccc2)cc1,-,-,-,-,.,.
Cc1ccc(-c2c(N3CC(=O)N(CCc4ccccc4)C(=O)C3)c(=O)c2=O)cc1,-,-,-,6.5,-,-
Cc1ccc(S(=O)(=O)N(C)CC(=O)OCc2cc([N+](=O)[O-])cc3c2OCOC3)cc1,-,-,-,8.1,-,-
COc1ccccc1-c1nnc(C2CCN(S(=O)(=O)c3ccccc3)CC2)o1,-,-,-,5.8,-,-
